Reference: the supplement of paper PMC13380429
Values without a mark were called inactive.

Tested on: Vero E6 infected with SARS-CoV-2
Assay: inhibition of SARS-CoV-2 cytopathic effect; higher = more antiviral protection, active = above 15
Conditions: 48 h

| SMILES | inhibition of SARS-CoV-2 cytopathic effect (1 nM) [%] | inhibition of SARS-CoV-2 cytopathic effect (8.33 nM) [%] | inhibition of SARS-CoV-2 cytopathic effect (100 nM) [%] | inhibition of SARS-CoV-2 cytopathic effect (833.33 nM) [%] | inhibition of SARS-CoV-2 cytopathic effect (10000 nM) |
| --- | --- | --- | --- | --- | --- |
| CN(Cc1cnc2nc(N)nc(N)c2n1)c1ccc(C(=O)N[C@@H](CCC(=O)O)C(=O)O)cc1 [methotrexate] | -1.04 | -0.21 | -0.4 | 2 | -1.41% |
| O=S1(=O)c2cccc3cccc(c23)N1CCCN1CCN(c2ccc(F)cc2)CC1 [fananserin] | -2.57 | -1.46 | -1.21 | -2.34 | -0.89% |
| c1ccc(Cn2c(N3CCNCC3)nc3ccccc32)cc1 [lerisetron] | 1.65 | -0.34 | -0.91 | -3.79 | -5.52% |
| CNC(=S)C1(c2ccccn2)CCCS1 (stereo not given) [picartamide] | -4.38 | 0.23 | -0.26 | 2.39 | 6.75% |
| CN(C)C(=O)C(=O)c1cn(C)c2cc(Cl)c(C(=O)N3CCC(Cc4ccc(F)cc4)CC3)cc12 | 2.15 | -1.11 | -2.84 | -2.05 | 6.33% |
| CNC(=O)Oc1ccccc1OC(C)C [propoxur] | 2.55 | 4.24 | 3.02 | 2.09 | 2.81% |
| CC(C)n1c(/C=C/[C@@H](O)C[C@@H](O)CC(=O)O)c(-c2ccc(F)cc2)c2ccccc21 [fluvastatin] | -0.24 | -1.21 | 1.75 | -1.33 | 2.61% |
| Fc1cc(-c2cccc3ncc(-c4cnn(C5CCNCC5)c4)nc23)cc(F)c1CN1CCOCC1 | 1.49 | 2.64 | -2.32 | -1.44 | 63.3% (active) |
| O=c1c(O)c(-c2ccc(O)c(O)c2)oc2cc(O)cc(O)c12 [quercetin] | 1.33 | 0.85 | 0.21 | 1.78 | 3.03% |
| CC[C@@H]([C@H](C)O)n1ncn(-c2ccc(N3CCN(c4ccc(OC[C@@H]5CO[C@@](Cn6cncn6)(c6ccc(F)cc6F)C5)cc4)CC3)cc2)c1=O [posaconazole] | 0.11 | 0.51 | 0.36 | 2.23 | -6.91% |
| NS(=O)(=O)c1cc2c(cc1Cl)N=C(CSCc1ccccc1)NS2(=O)=O [benzthiazide] | 3.18 | 0.15 | 0.52 | 2.56 | -0.2% |
| c1cn2cc(-c3ccc4cn[nH]c4c3)nc(Nc3ccc(N4CCOCC4)cc3)c2n1 | -4.37 | -3.35 | -4.69 | 0.03 | -4.57% |
| CC(C)NCC(O)c1ccc([N+](=O)[O-])cc1 (stereo not given) [nifenalol] | -3.06 | 0.04 | -1.08 | 0.11 | -2.75% |
| CN(C(=O)CN1C(=O)COc2cc(Cl)c(Cl)cc21)[C@@H](CN1CCCC1)c1ccc(-c2cccc(C(N)=O)c2)cc1 | -0.51 | 1.04 | 3.9 | 1.88 | 5.93% |
| CCSc1ccc2c(c1)N(CCCN1CCN(C)CC1)c1ccccc1S2 [thiethylperazine] | -3.78 | -1.48 | -1.97 | -4.23 | 22.5% (active) |
| CO[C@@]1(NC(=O)Cc2cccs2)C(=O)N2C(C(=O)O)=C(COC(N)=O)CS[C@@H]21 [cefoxitin] | -0.07 | -1.13 | -0.89 | 0.12 | 1.09% |
| N=C(N)NC(=N)Nc1cccc(Cl)c1 [m-chlorophenylbiguanide] | 4.17 | 4.54 | 0.58 | -7.74 | -1.2% |
| O=C1CS[C@@H](c2ccccc2Cl)c2cc(Cl)ccc2N1 (racemic) | 1.66 | -2.6 | -1.47 | 5.44 | 7.2% |
| O=C(Nc1cc(C(F)(F)F)cc(C(F)(F)F)c1)Nc1c(Br)cc(Br)cc1-c1nnn[nH]1 | 1.22 | 1.04 | -0.61 | -2.22 | -3.2% |
| CCN[C@H]1CN(CCCOC)S(=O)(=O)c2sc(S(N)(=O)=O)cc21 [brinzolamide] | 0.37 | -1.59 | -2.91 | -1.67 | -2.11% |
| Cc1cccc(-c2n[nH]cc2-c2ccc3ncccc3n2)n1 [repsox] | -0.69 | 2.3 | -2.26 | -4.59 | -4.62% |
| Nc1nc(-c2ccc(Cl)c(Cl)c2)c(-c2ccncc2)s1 | -1.24 | 1.18 | -2.7 | -2.03 | -0.28% |
